Results filed as inconclusive are left out. Activity calls are given as the source filed them.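 The calls were made as follows, unless noted: active = viability increase at or above a cutoff of the median across tested compounds plus 3 SD (cut at about 8.5% in these data, passing the limit was not always enough); inconclusive = some gains above the cutoff, reason not given; inactive = the rest.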
Experiments:
[1] = reducers of endogenous Her2 protein level, primary screen, SKBR3 breast tumor cells, AlphaScreen, ATP viability (AID 461;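 active = Her2 level under about 52% in both replicate screens, with viability over 70% of control, limit read from the data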;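 as to Her2 level: lower value means less Her2 protein in the cells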;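 as to viability: percent of carrier control wells set as 100% viability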); details: 18-24 h, measured here: SKBR3 viability, ATP luminescence, at 10 µM
[2] = target: Receptor tyrosine-protein kinase erbB-2 (Homo sapiens) (UniProt P04626); assay: as above; details: 18-24 h, at 10 µM, stronger effect = lower value
[3] = SK-BR-3 cell growth inhibitors, pilot screen, 24 h, human (AID 572;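 active = viability at or below 10% of carrier control in both of two separate runs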;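 also: compound exposure lasted between 18 and 24 h rather than exactly 24 h; 100% = carrier-treated control wells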); details: SK-BR-3 viability, CellTiter-Glo luminescence, at 10 µM, stronger effect = lower value
[4] = HUVEC growth inhibition – cell-based, human, primary screen (AID 575;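 active = viability at or below 30% in both replicate assays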;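 also: 100% = median of untreated cell wells with 0.1% DMSO on each plate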); details: HUVEC proliferation, CellTiter-Glo luminescence, 72 h; at 10 µM; stronger effect = lower value
[5] = growth inhibitors of H69AR lung tumor, primary screen, human, duplicate replicates (AID 580;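 active = viability at or under a set limit in both replicates, limit being median viability minus 3 SD, cut at about 48% in these data, passing the limit was not always enough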;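 also: 100% = mean luminescence of untreated wells and 0% = no signal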); details: H69AR lung tumor cells viability, ATP luminescence, 72 h; at 10 µM; stronger effect = lower value
[6] = reversal of MRP1-mediated doxorubicin resistance, pilot screen, H69AR cells, doxorubicin co-treatment (AID 601;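 active = viability loss from added drug above about 55%, and viability with drug at most 40%, in both replicates, limit read from the data, passing the limit was not always enough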); details: CellTiter-Glo, 72 h, at 10 µM; for differential viability (reversal): stronger effect = higher value
[7] = 384-well plate pilot, post-Golgi transport modulator project, inhibition of yeast transport mutant growth (AID 636; in the data active = inhibition above about 31%); details: absorbance 615 nm, about 18 h, stronger effect = higher value
[8] = growth suppression of yeast trafficking mutant, preliminary HTS, modulators of trafficking downstream of Golgi apparatus project, 1536-format plate, OD 615 nm (AID 637; in the data active = inhibition above about 30%); details: yeast transport mutant growth, absorbance 615 nm, 18 h; stronger effect = higher value
[9] = OD615 S. cerevisiae growth inhibition, permissive medium, pilot counter-assay, permissive growth control for S. cerevisiae lifespan shortening project (AID 705;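 active = growth inhibition above 25% in both replicates, a cutoff set 3 SD above the mean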); details: OD615, 24 h, at 10 µM, stronger effect = higher value
[10] = Restrictive medium S. cerevisiae growth inhibition, OD615, pilot screen of yeast lifespan reduction project, restrictive growth control (AID 706;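 active = growth inhibition above a set limit, 3 SD over mean compound inhibition, in both replicates, cut at about 43% in these data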;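 also: modified DeaD lifespan yeast strain shifted to restrictive glucose medium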); details: OD615, 48 h, at 10 µM, stronger effect = higher value
[11] = viability gain of MRP-1-high H69AR cells under doxorubicin, pilot screen, MRP-1 activator project, CellTiter-Glo, duplicate (AID 807); details: H69AR viability with doxorubicin, CellTiter-Glo luminescence; at 10 µM; stronger effect = higher value;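 also: compound pretreatment 18-22 h then 72 h combined with doxorubicin; 0% = doxorubicin alone and 100% = vehicle without doxorubicin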
[12] = growth suppression of beta-catenin knockout HCT116, pilot screen, human colon tumor cells (AID 823;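 active = cell viability at or below a set limit in both duplicate runs, the limit being the all-compound median minus 4 SD, cut at about 23% in these data, passing the limit was not always enough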;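 also: 0% = wells killed by 20 µM Hyamine and 100% = untreated DMSO cell wells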); details: CellTiter-Glo, 60 h, at 10 µM, stronger effect = lower value
[13] = growth suppression of PTEN-deleted HCT116, pilot screen, cell-based, HCT116 clonal line, CellTiter-Glo (AID 824;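 active = viability at or below 27.92% in each of two runs, the all-compound median minus 4 SD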;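 also: 0% = 20 µM Hyamine control and 100% = vehicle cell control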); details: 60 h, at 10 µM, stronger effect = lower value
[14] = inhibitors of the yeast RAM network, pilot screen, dse1pr::URA3 reporter, 5-FOA selection (AID 869;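 active = inhibition over a set limit, the all-compound mean plus 3 SD, in both replicate runs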;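 also: 0% = DMSO wells with no growth and 100% = 10 µM 1-NA-PP1 with full growth; RAM network block rescues cells from 5-FOA so hits raise OD615 growth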); details: S. cerevisiae dse1pr::URA3 5-FOA growth, OD615, 2 d; at 10 µM; stronger effect = higher value; strain carries analog-sensitive mutant Cbk1 kinase
[15] = RAM signaling pathway blockade in yeast – S. cerevisiae, Pdr1DBD-CYC8 efflux-inhibited sensitized strain, primary screen (AID 1298;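 active = RAM network inhibition above 8.4% in each of two replicates, 3 SD over the compound average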;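 also: 0% = DMSO untreated cells without growth and 100% = 10 µM 1-NA-PP1 full growth; higher means more yeast growth rescued from 5-FOA killing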); details: S. cerevisiae cbk1-as DSE1-URA3 strain, 5-FOA growth OD615, 2 d; at 50 µM; stronger effect = higher value
[16] = H69AR cells + 2 uM doxorubicin, measured here: viability with 2 uM doxorubicin, stronger effect = lower value
[17] = H69AR cells, compound alone cytotoxicity

Receptor tyrosine-protein kinase erbB-2 (Homo sapiens), sequence (P04626 whole entry, looked up): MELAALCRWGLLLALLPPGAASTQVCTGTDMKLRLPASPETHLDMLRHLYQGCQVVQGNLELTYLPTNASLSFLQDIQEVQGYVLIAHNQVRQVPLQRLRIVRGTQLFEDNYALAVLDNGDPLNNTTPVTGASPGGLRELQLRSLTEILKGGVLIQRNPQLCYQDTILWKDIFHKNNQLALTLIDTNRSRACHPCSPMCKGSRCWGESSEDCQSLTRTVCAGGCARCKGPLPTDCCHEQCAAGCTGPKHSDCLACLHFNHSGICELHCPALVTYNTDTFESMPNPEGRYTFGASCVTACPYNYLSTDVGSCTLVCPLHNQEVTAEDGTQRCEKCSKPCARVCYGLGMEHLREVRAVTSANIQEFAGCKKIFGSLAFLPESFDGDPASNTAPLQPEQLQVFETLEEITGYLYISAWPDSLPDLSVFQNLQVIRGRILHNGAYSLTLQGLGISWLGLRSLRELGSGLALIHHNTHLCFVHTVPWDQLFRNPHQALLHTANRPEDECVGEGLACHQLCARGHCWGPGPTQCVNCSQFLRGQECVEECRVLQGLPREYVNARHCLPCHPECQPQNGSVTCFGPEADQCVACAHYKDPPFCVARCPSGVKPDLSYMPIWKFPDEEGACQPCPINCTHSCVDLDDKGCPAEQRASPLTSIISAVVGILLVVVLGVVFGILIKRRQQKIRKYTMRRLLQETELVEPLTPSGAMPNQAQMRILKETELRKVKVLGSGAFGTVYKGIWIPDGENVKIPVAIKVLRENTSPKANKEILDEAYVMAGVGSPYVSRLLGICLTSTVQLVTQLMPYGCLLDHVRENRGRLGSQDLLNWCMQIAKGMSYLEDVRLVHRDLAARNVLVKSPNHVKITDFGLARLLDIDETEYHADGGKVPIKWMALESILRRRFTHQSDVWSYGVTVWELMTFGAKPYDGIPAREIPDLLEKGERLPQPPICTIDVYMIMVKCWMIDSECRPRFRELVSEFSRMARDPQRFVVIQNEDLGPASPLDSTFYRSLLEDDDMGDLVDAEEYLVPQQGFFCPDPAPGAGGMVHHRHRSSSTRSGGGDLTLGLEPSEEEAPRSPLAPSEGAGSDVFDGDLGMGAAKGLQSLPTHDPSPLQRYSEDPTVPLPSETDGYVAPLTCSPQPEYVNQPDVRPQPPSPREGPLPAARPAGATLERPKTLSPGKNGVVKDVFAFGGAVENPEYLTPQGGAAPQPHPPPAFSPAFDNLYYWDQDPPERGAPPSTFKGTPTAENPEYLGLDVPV

O=C(Nn1cnnc1)C1Cc2ccccc2CN1S(=O)(=O)c1ccc(F)cc1 (stereo not drawn)
98.8%: viability [6, 16]
97.2%: viability [6, 17]
inactive: Her2 level [2] 97% | viability [3] 112% | viability [4] 90.4% | viability [5] 97.2% | differential viability (reversal) ([6]; H69AR cells + 2 uM doxorubicin) -1.64% | inhibition [7] -5.95% | inhibition [8] 4.75% | growth inhibition [9] -1.04% | growth inhibition [10] 5.43% | viability increase [11] 0.15% | viability [12] 101% | viability [13] 102% | inhibition [14] 0.38% | RAM network inhibition [15] 4.84%
112%: viability [1]

COc1ccccc1-n1c(=O)[nH]c2c(C(N)=O)nc(CC(C)C)nc21
80.4%: viability [6, 17]
81%: viability [1]
inactive: Her2 level [2] 109% | viability [3] 81% | viability [4] 96.8% | viability [5] 80.4% | differential viability (reversal) ([6]; H69AR cells + 2 uM doxorubicin) -12.7% | inhibition [7] -2.93% | inhibition [8] -2.17% | growth inhibition [9] -15.9% | growth inhibition [10] -13.4% | viability increase [11] -2.94% | viability [12] 97.9% | viability [13] 99.5% | inhibition [14] 1.01% | RAM network inhibition [15] 2.83%
93%: viability [6, 16]

CC(CC(=O)NC1CCSC1=O)c1ccccc1 (stereo not drawn)
97%: viability [1]
111%: viability [6, 16]
113%: viability [6, 17]
inactive: Her2 level [2] 87.5% | viability [3] 97% | viability [4] 89.2% | viability [5] 113% | differential viability (reversal) ([6]; H69AR cells + 2 uM doxorubicin) 1.77% | inhibition [7] -4.32% | inhibition [8] 0% | growth inhibition [9] 3.53% | growth inhibition [10] 6.91% | viability increase [11] 2.46% | viability [12] 96.5% | viability [13] 95.9% | inhibition [14] 0.235% | RAM network inhibition [15] 1.17%

Nc1cc(N)cc(-c2nc3ccccc3o2)c1
74.7%: viability [6, 16]
100%: viability [1]
93.7%: viability [6, 17]
inactive: Her2 level [2] 106% | viability [3] 100% | viability [4] 87.3% | viability [5] 93.7% | differential viability (reversal) ([6]; H69AR cells + 2 uM doxorubicin) 19.1% | inhibition [7] -2.4% | inhibition [8] 3.17% | growth inhibition [9] 1.61% | growth inhibition [10] 6.39% | viability increase [11] -0.39% | viability [12] 100% | viability [13] 95.4% | inhibition [14] 2.14% | RAM network inhibition [15] 0.61%

O=C(Nc1ccc(Cl)cn1)c1cccnc1
inactive: Her2 level [2] 112% | viability [3] 104% | viability [4] 81.6% | viability [5] 70.1% | differential viability (reversal) ([6]; H69AR cells + 2 uM doxorubicin) -17.4% | inhibition [7] -0.52% | inhibition [8] -6.56% | growth inhibition [9] -8.23% | growth inhibition [10] -14.8% | viability increase [11] -4.65% | viability [12] 63% | viability [13] 62% | inhibition [14] 1.56% | RAM network inhibition [15] -0.47%
104%: viability [1]
87.6%: viability [6, 16]
70.1%: viability [6, 17]

Cc1ccc(S(=O)(=O)Cc2ccc(C(=O)N3CCN(Cc4ccccc4)CC3)o2)cc1
86.5%: viability [1]
85.8%: viability [6, 17]
94.6%: viability [6, 16]
inactive: Her2 level [2] 80.5% | viability [3] 86.5% | viability [4] 106% | viability [5] 85.8% | differential viability (reversal) ([6]; H69AR cells + 2 uM doxorubicin) -8.85% | inhibition [7] -0.9% | inhibition [8] 3.5% | growth inhibition [9] 0.06% | growth inhibition [10] -3.51% | viability increase [11] -1.59% | viability [12] 97.3% | viability [13] 94.9% | inhibition [14] 1.59% | RAM network inhibition [15] 6.48%

CC1CCN(Cc2nc3c(c(=O)n(C)c(=O)n3C)n2Cc2cccc3ccccc23)CC1
inactive: Her2 level [2] 86.5% | viability [3] 84% | viability [4] 98% | viability [5] 84.9% | differential viability (reversal) ([6]; H69AR cells + 2 uM doxorubicin) -4.26% | inhibition [7] -4% | inhibition [8] 3.67% | growth inhibition [9] -0.525% | growth inhibition [10] 0.35% | viability increase [11] -1.93% | viability [12] 87% | viability [13] 88.2% | inhibition [14] 0.115% | RAM network inhibition [15] 7.49%
84.9%: viability [6, 17]
84%: viability [1]
89.2%: viability [6, 16]

CCCNC(=O)C1CCN(S(=O)(=O)c2ccc3nc4c(c(C(=O)O)c3c2)CCCCC4)CC1
99%: viability [1]
inactive: Her2 level [2] 92% | viability [3] 99% | viability [4] 105% | viability [5] 98.7% | differential viability (reversal) ([6]; H69AR cells + 2 uM doxorubicin) 2.09% | inhibition [7] -1.87% | inhibition [8] 8.36% | growth inhibition [9] 2.08% | growth inhibition [10] -0.39% | viability increase [11] 1.14% | viability [12] 108% | viability [13] 103% | inhibition [14] 2.09% | RAM network inhibition [15] 7.93%
98.7%: viability [6, 17]
96.6%: viability [6, 16]

Cc1cccnc1-n1c(CCN2C(=O)c3ccccc3C2=O)nc2ccccc2c1=O
91.1%: viability [6, 16]
95.1%: viability [6, 17]
89.5%: viability [1]
inactive: Her2 level [2] 106% | viability [3] 89.5% | viability [4] 89.2% | viability [5] 95.1% | differential viability (reversal) ([6]; H69AR cells + 2 uM doxorubicin) 4.03% | inhibition [7] 1.28% | inhibition [8] -10.3% | growth inhibition [9] 6.29% | growth inhibition [10] -3.29% | viability increase [11] -2.01% | viability [12] 102% | viability [13] 97.4% | inhibition [14] 0.525% | RAM network inhibition [15] 3.68%
